This excerpt belongs to a sample that is enriched for hits.
KDM5B inh: blocks human KDM5B histone demethylase activity. KDM5B demethylase, FDH-coupled NADH fluorescence (FDH is formaldehyde dehydrogenase). Potency, µM (titrated, usually from 57.7 µM), most hits filed as inhibitors. 220,000 tested, 2.6% active. AID 1347165; active = well fitted inhibition curve with a large enough effect; note: 0% is about no effect; nearly all actives have a fitted effect of over 70% in size
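Compound dilutions met 200 nM (final) KDM5BΔAP for 10 min at room temperature before substrate addition. The substrate mix held 12.5 µM H3K4me3 with cofactors 25 µM α-ketoglutarate and 50 µM Fe²⁺. NADH signal gain over 30 min defined activity.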
Numbers without * were called inactive; i = inactive. Potency is the fitted concentration of half-maximal effect.

SMILES	KDM5B inh
COCCN1C(=O)c2ccccc2C(C(=O)NCCc2ccc(Cl)cc2)C12CCCC2 (configuration not stated)	i
O=C(Cc1cccc(Cl)c1)N1CCCN(c2nc3ncccc3o2)CC1	i
CCc1cccc2c(C(CC(=O)NCCc3ccc(OC)c(OC)c3)c3ccccc3OC)c[nH]c12 (configuration not stated)	i
C[C@]1(O)CCN(C(=O)Cc2ccc3c(c2)OCO3)C[C@@H]1O	i
CCC(=O)N1CCN(c2nc3c(s2)CC(C(=O)NCc2ccc(C)o2)CC3)CC1 (configuration not stated)	25.1µM*
O=C(NCCN1CCOCC1)c1noc(-c2ccccc2F)n1	i
O=C(O)Cc1ccc2nc[nH]c2c1	i
Cc1ccc(-c2ccc(CCC(=O)N[C@@H]3CCOC[C@H]3OCC(=O)O)o2)cc1	28.2µM*
CCCNC(=O)N1CC[C@@H](CC(=O)O)[C@@H](CC2=NCCc3cc(F)ccc32)C1	31.6µM*
COc1cccc([S+](=O)([O-])N2CCC3(C2)C(=O)N(Cc2ccccc2)c2ccccc23)c1 (configuration not stated)	i
O=C(Nc1ncc(-c2cccc(F)c2)c2c1OCC2)c1ccc(F)c(Cl)c1	22.4µM*
CC(=O)N[C@@H]1CN(Cc2cc(=O)n3[nH]cnc3n2)C[C@H]1c1ccc(C)o1	22.4µM*
CC(Oc1ccc(/C=C(\C#N)C(N)=O)cc1)c1ccccc1 (configuration not stated)	i
CC(=O)N(CCC(C)C)c1nc(C)c(C(=O)Nc2ccc3[nH]ccc3c2)s1	i
O=C(NCc1cccc(C(F)(F)F)c1)c1ccc(CN2CCCCC2)cc1	i
O=C1Nc2ccc(-c3cccs3)cc2C(=O)N2CC[C@H](NS(=O)(=O)c3ccc(Cl)cc3)C[C@@H]12	31.6µM*
O=C1COc2ccc(-c3ccc(F)cc3)nc2CN1	i
CCCCn1c(=O)n(CC(O)COc2ccc(CC)cc2)c(=O)c2c1ncn2CCOC (configuration not stated)	i
O=C(C1CCCC1)N1CCN(c2nnc3c(Cl)cccn23)CC1	i
Cc1cccc2sc(NC(=O)NC3CC(=O)N(c4ccc5c(c4)OCCO5)C3)nc12 (configuration not stated)	i
Cc1ccccc1NC(=O)N1C[C@@H](F)C[C@H]1C(=O)N1CCc2ccccc2C1	i
CN1CCC(C2CCN(C(=O)NC3CCCC3)C2)CC1 (configuration not stated)	i
O=C(NC1CC(c2nnc(CO)n2C2CC2)C1)c1csc(-c2ccccc2)n1 (configuration not stated)	i
CC(=O)c1ccc(NC(=O)N[C@H]2CO[C@H]3[C@@H]2OC[C@H]3OCC(N)=O)cc1	i
O=C1NC(CCc2ccccc2)C(=O)N1Cc1coc(-c2cccc(F)c2)n1 (configuration not stated)	i
SMILES	KDM5B inh
COc1ccc2cc(CN(C)C(=O)CNC(=O)c3ccc(Cl)cc3)ccc2c1	i
CCCn1cc(CNc2cc(CC)nc3c(C)c(C)nn23)cn1	i
CC1=C(C(=O)Nc2ccc(C)cc2)C(c2ccc(Br)cc2)NC(=S)N1 (configuration not stated)	i
COCCN(C)C[C@@H]1CN(C(=O)c2cc3ccccc3s2)C[C@@H]1CO	i
Cc1cc(C)cc(C(=O)N(Cc2ccco2)C2CC2)c1	i
CCN(Cc1ccccc1)C(=O)c1cn(-c2cccc(Cl)c2)nn1	i
CCOCCn1c(N2CCN(Cc3cccc(C)c3)CC2)nc2c1c(=O)[nH]c(=O)n2C	i
CCCCCCCCSCCC(=O)O	i
CCCCCC(=O)Nc1ccc(-c2nc3cc(OC)ccc3o2)cc1	i
CCN1CCN(C(=O)c2cc3ccccc3oc2=O)CC1	i
Cc1cc(C)c(NC(=O)CN(C)Cc2ncc(-c3ccc(F)cc3)o2)c(C)c1	i
O=C(Nc1c(F)cccc1F)N1CCOc2ccc(CN3CCc4ccccc4C3)cc2C1	i
O=C(c1cc2ccccc2cc1O)N1CCN(c2ccccn2)CC1	i
COc1ccc(-n2cc(CN3CCCC(O)C3)c(-c3cccc(F)c3)n2)cc1 (configuration not stated)	22.4µM*
Cc1nn(C)cc1C(=O)N1CCC2(CC1)CN(c1ncccn1)CC2CO (configuration not stated)	28.2µM*
COc1ccc(C(=O)Nc2oc3ccc(Cl)cc3c(=O)c2-c2ccc(OC)cc2)cc1	i
O=S(=O)(NCc1csc(Br)c1)c1ccc(Br)s1	i
CCNC(=O)c1oc2ccccc2c1CSc1nnc(C)s1	i
O=C(NCc1cccs1)c1cc(-c2cccnc2)nc2ccc(Cl)cc12	i
CC(C)Nc1nc(C(=O)Nc2ccc3cc[nH]c3c2)cs1	i
COc1ccc(-c2ccc3nnc(CNC(=O)c4ccc(C#N)cc4)n3n2)cc1	i
F[C@@H]1CN(Cc2nccs2)C[C@@H]1OCc1nc2ccncc2[nH]1	i
c1ccc(CNCCCn2ccnc2)cc1	i
CCNC(=O)CC1C(=O)N(c2cccc(C)c2)C(=O)N1CCC(C)C (configuration not stated)	i
CN(C)C(CNC(=O)CCc1ncc(-c2ccc(F)cc2)o1)c1ccco1 (configuration not stated)	i
SMILES	KDM5B inh
Cc1cccc(CC(=O)N2CCC(Cc3nc(C4CCOCC4)no3)CC2)c1	i
CCc1noc(-c2cn(C3CCN(C(=O)Cc4ccc(Cl)cc4)CC3)nn2)n1	i
CC(C)CCNC(=O)c1ccc2c(c1)CCCN2C(=O)c1ccc(Cl)cc1	i
O=c1oc2ccccc2c(NCc2ccccc2)c1NS(=O)(=O)c1cc(F)ccc1F	i
CCCn1c(N)c(N2CCOCC2)c(=O)n(CC(=O)Nc2ccc(C)cc2)c1=O	i
COc1ccc(-c2cc(C(=O)O)c3cccc(C)c3n2)cc1	i
Cc1cc(CNC(=O)c2cc(C)nc3ccccc23)c2ccccc2n1	i
Fc1ccc(-c2cnc([C@@H]3COCCN3CC3CC3)[nH]2)cc1	i
Cn1cc(Cl)cc1C(=O)N[C@H](C1CCNCC1)C1CC(O)C1 (some centres not stated)	i
O=C(Nc1cccc(Cl)c1)c1ccc(Cn2c(=O)c3cccn3c3cccnc32)cc1	i
CCN(CC)C(=O)COc1cc(O)c2c(=O)cc(-c3ccccc3)oc2c1	i
Cc1cnc2c(C(=O)N[C@H](C3CCNCC3)C3CC(O)C3)cnn2c1 (some centres not stated)	31.6µM*
O=C(NCc1ncc(-c2ccccc2)o1)c1cccc(F)c1	i
O=C(Nc1ccc(Cl)cc1)c1nc2c(o1)CCN(Cc1ccc(F)cc1F)CC2	28.2µM*
O=C(NCc1nnc2ccc(-c3ccc(F)cc3)nn12)c1ccc(Cl)s1	28.2µM*
COc1ccc(-c2cc(N3CCCC(NC(=O)c4ccc(N(C)C)cc4)C3)n[nH]2)cc1 (configuration not stated)	25.1µM*
COc1ccccc1Nc1nc(-c2ccc(CNC(C)=O)cc2)cs1	i
Clc1ccc(Nc2cnc3ccc(-c4ccccc4)nn23)nc1	i
O=C(c1ccc(C#Cc2ccccc2)cc1)N1CCN(Cc2ccccc2)CC1	i
O=C(CN1CCN(c2ccc(C(F)(F)F)cn2)CC1)NC1CCCCC1	i
COc1ccc(F)cc1Nc1cnc2ccc(N(C)C)nn12	31.6µM*
O=C(Nc1cccc(N2CCCC2=O)c1)c1ccc(-n2cnc3ccccc32)cc1	i
COc1ccc(C(=O)N2CCC3(CC2)NCCc2c3[nH]c3ccccc23)cc1F	i
CC(=O)N1CC(CO)C2(CCN(C(=O)c3cc(C)n(C)n3)CC2)C1 (configuration not stated)	i
Cn1cc([C@@H](NC(=O)c2nc3ccccc3[nH]c2=O)C2CC(O)C2)cn1 (some centres not stated)	31.6µM*

Assay outcomes as filed in PubChem.
